Data on 10 molecules can be found in the supplement of paper PMC6279402.

± gives the standard deviation of the averaged measurements.

The test system of the experiment is A549. Briefly: relative viability (normalised to negative control = 1, bortezomib = 0) (fraction); higher = less cytotoxic. Particulars: inflammatory serum-free RHB-A with cytokines + LPS, 5 d + 24 h CellTiter-Blue. Background: Alamar Blue is a resazurin reagent that responds to reducing activity.
Setting [1] is: compound 30 nM, GSK126 pretreatment: 5 uM GSK126.
Where [2] appears, read: compound 30 nM, GSK126 pretreatment: none (vehicle).
[3] abbreviates: compound 300 nM, GSK126 pretreatment: 5 uM GSK126.
The mark [4] stands for this setting: compound 300 nM, GSK126 pretreatment: none (vehicle).

`NC(=O)c1ccc(N(C(N)=O)c2c(F)cccc2F)nc1-c1ccc(F)cc1F`: the relative viability came out at 0.914 ± 0.11 under setting [1], 0.873 ± 0.059 under setting [2], 1.09 ± 0.055 under setting [3] and 0.995 ± 0.11 under setting [4].

As for `COc1cc(N2CCC(N3CCN(C)CC3)CC2)ccc1Nc1ncc(Cl)c(Nc2ccccc2S(=O)(=O)C(C)C)n1`, the relative viability under setting [1] came to 0.545 ± 0.012, the relative viability under setting [2] was determined as 0.605 ± 0.022, the relative viability under setting [3] was found to be 0.211 ± 0.019 and the relative viability under setting [4] amounted to 0.259 ± 0.028.

For the molecule `CNC(=O)c1c(F)cccc1Nc1nc(Nc2cc3c(cc2OC)CCN3C(=O)CN(C)C)nc2[nH]ccc12`, the relative viability is 0.762 ± 0.059 under setting [1], 0.792 ± 0.067 under setting [2], 0.295 ± 0.019 under setting [3] and 0.431 ± 0.015 under setting [4].

On to `Cc1cc(Nc2nc(N[C@@H](C)c3ncc(F)cn3)ncc2Cl)[nH]n1`, for which the relative viability under setting [1] came out at 0.912 ± 0.1, the relative viability under setting [2] came to 0.872 ± 0.08, the relative viability under setting [3] stood at 1.15 ± 0.076 and the relative viability under setting [4] was found to be 1.13 ± 0.017.

`C=CC(=O)Nc1cccc(Sc2nc(Nc3ccc(N4CCN(C)CC4)cc3)ncc2Cl)c1`: the relative viability is, setting by setting: under setting [1], 0.859 ± 0.1; under setting [2], 0.815 ± 0.085; under setting [3], 0.475 ± 0.1; under setting [4], 0.477 ± 0.083.

As for `C[C@]12CC[C@@H]3c4ccc(O)cc4C[C@@H](CCCCCCCCC[S+]([O-])CCCC(F)(F)C(F)(F)F)[C@H]3[C@@H]1CC[C@@H]2O` (stereo not given in full) [Fulvestrant], the relative viability came to 0.901 ± 0.098 under setting [1], 0.836 ± 0.039 under setting [2], 0.85 ± 0.065 under setting [3] and 0.855 ± 0.024 under setting [4].

For the molecule `Nc1nc(F)nc2c1ncn2[C@@H]1O[C@H](COP(=O)(O)O)[C@@H](O)[C@@H]1O` [Fludarabine; Fludarabine phosphate], the relative viability is, setting by setting: under setting [1], 0.858 ± 0.071; under setting [2], 0.879 ± 0.098; under setting [3], 0.891 ± 0.089; under setting [4], 0.842 ± 0.055.

As to `C#Cc1cccc(Nc2ncnc3cc(OCCOC)c(OCCOC)cc23)c1`, the relative viability was found to be 0.81 ± 0.083 under setting [1], 0.823 ± 0.12 under setting [2], 0.448 ± 0.041 under setting [3] and 0.494 ± 0.031 under setting [4].

Regarding `COc1c2occc2cc2ccc(=O)oc12` [Methoxsalen], the relative viability runs as follows: under setting [1], 0.902 ± 0.065; under setting [2], 0.883 ± 0.11; under setting [3], 0.881 ± 0.026; under setting [4], 0.906 ± 0.057.

Regarding `CCc1cccc(CC)c1NC(=O)N1Cc2[nH]nc(NC(=O)c3ccc(N4CCN(C)CC4)cc3)c2C1`, the relative viability by setting is: under setting [1], 0.891 ± 0.14; under setting [2], 0.91 ± 0.12; under setting [3], 0.701 ± 0.13; under setting [4], 0.557 ± 0.075.
